The results in this text go back to article PMC11006913.

Holding throughout (test): PBM; 200 nM protein, PBS
Common to all, as to details: dsDNA, one strand shown

The target in experiment [1] is HESX1 (Homo sapiens, UniProt Q9UBX0 95-180, R165K).
In experiment [2] the target is HESX1 (Homo sapiens, UniProt Q9UBX0 95-180).
Experiment [3] has as its target HESX1 (Homo sapiens, UniProt Q9UBX0 95-180, R109Q).
Experiment [4] deals with HESX1 (Homo sapiens, UniProt Q9UBX0 95-180, P111T).
Experiment [5] deals with HESX1 (Homo sapiens, UniProt Q9UBX0 95-180, F115L).
Chain of HESX1 (Homo sapiens, UniProt Q9UBX0 95-180, F115L) (Q9UBX0 95-180 F115L): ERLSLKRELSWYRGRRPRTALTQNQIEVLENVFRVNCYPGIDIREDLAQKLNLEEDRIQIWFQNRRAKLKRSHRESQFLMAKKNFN

Chain of HESX1 (Homo sapiens, UniProt Q9UBX0 95-180) (Q9UBX0 95-180): as the sequence (Q9UBX0 95-180 F115L) above, with L21F counted along it
Chain of HESX1 (Homo sapiens, UniProt Q9UBX0 95-180, R165K) (Q9UBX0 95-180 R165K): as the sequence (Q9UBX0 95-180 F115L) above, with L21F, R71K counted along it
Chain of HESX1 (Homo sapiens, UniProt Q9UBX0 95-180, R109Q) (Q9UBX0 95-180 R109Q): as the sequence (Q9UBX0 95-180 F115L) above, with R15Q, L21F counted along it
Chain of HESX1 (Homo sapiens, UniProt Q9UBX0 95-180, P111T) (Q9UBX0 95-180 P111T): as the sequence (Q9UBX0 95-180 F115L) above, with P17T, L21F counted along it

Take AGTGTCGG: the binding signal in experiment [1] was 6.51 upbm affinity estimate (log intensity, higher = more binding, comparable within an allelic series); in experiment [2], 6.53 upbm affinity estimate (log intensity, higher = more binding, comparable within an allelic series); in experiment [3], 6.58 upbm affinity estimate (log intensity, higher = more binding, comparable within an allelic series); in experiment [4] it was 6.56 upbm affinity estimate (log intensity, higher = more binding, comparable within an allelic series); in experiment [5], 6.55 upbm affinity estimate (log intensity, higher = more binding, comparable within an allelic series).
Regarding CAAGCTCA, the binding signal is 6.51 upbm affinity estimate (log intensity, higher = more binding, comparable within an allelic series) in experiment [1]; 6.47 upbm affinity estimate (log intensity, higher = more binding, comparable within an allelic series) in experiment [2]; 6.46 upbm affinity estimate (log intensity, higher = more binding, comparable within an allelic series) in experiment [3]; 6.46 upbm affinity estimate (log intensity, higher = more binding, comparable within an allelic series) in experiment [4]; 6.53 upbm affinity estimate (log intensity, higher = more binding, comparable within an allelic series) in experiment [5].
Regarding CCGAAAGC, the binding signal in experiment [1] is 6.49 upbm affinity estimate (log intensity, higher = more binding, comparable within an allelic series); in experiment [2], 6.52 upbm affinity estimate (log intensity, higher = more binding, comparable within an allelic series); in experiment [3] it was 6.56 upbm affinity estimate (log intensity, higher = more binding, comparable within an allelic series); in experiment [4], 6.47 upbm affinity estimate (log intensity, higher = more binding, comparable within an allelic series); in experiment [5], 6.52 upbm affinity estimate (log intensity, higher = more binding, comparable within an allelic series).
As to GCCGAAAC, the binding signal in experiment [1] is 6.58 upbm affinity estimate (log intensity, higher = more binding, comparable within an allelic series); in experiment [2], 6.54 upbm affinity estimate (log intensity, higher = more binding, comparable within an allelic series); in experiment [3], 6.57 upbm affinity estimate (log intensity, higher = more binding, comparable within an allelic series); in experiment [4], 6.61 upbm affinity estimate (log intensity, higher = more binding, comparable within an allelic series); in experiment [5], 6.57 upbm affinity estimate (log intensity, higher = more binding, comparable within an allelic series).
With GACGGCGA, the binding signal is 6.46 upbm affinity estimate (log intensity, higher = more binding, comparable within an allelic series) in experiment [1]; 6.46 upbm affinity estimate (log intensity, higher = more binding, comparable within an allelic series) in experiment [2]; 6.44 upbm affinity estimate (log intensity, higher = more binding, comparable within an allelic series) in experiment [3]; 6.52 upbm affinity estimate (log intensity, higher = more binding, comparable within an allelic series) in experiment [4]; 6.44 upbm affinity estimate (log intensity, higher = more binding, comparable within an allelic series) in experiment [5].
As for GAAGTCGC, the binding signal is 6.48 upbm affinity estimate (log intensity, higher = more binding, comparable within an allelic series) in experiment [1]; 6.36 upbm affinity estimate (log intensity, higher = more binding, comparable within an allelic series) in experiment [2]; 6.51 upbm affinity estimate (log intensity, higher = more binding, comparable within an allelic series) in experiment [3]; 6.43 upbm affinity estimate (log intensity, higher = more binding, comparable within an allelic series) in experiment [4]; 6.56 upbm affinity estimate (log intensity, higher = more binding, comparable within an allelic series) in experiment [5].
As to ACATGGCG, the binding signal in experiment [1] is 6.32 upbm affinity estimate (log intensity, higher = more binding, comparable within an allelic series); in experiment [2], 6.4 upbm affinity estimate (log intensity, higher = more binding, comparable within an allelic series); in experiment [3] it was 6.43 upbm affinity estimate (log intensity, higher = more binding, comparable within an allelic series); in experiment [4], 6.38 upbm affinity estimate (log intensity, higher = more binding, comparable within an allelic series); in experiment [5], 6.49 upbm affinity estimate (log intensity, higher = more binding, comparable within an allelic series).
For CGACGTTC, the binding signal was 6.45 upbm affinity estimate (log intensity, higher = more binding, comparable within an allelic series) in experiment [1]; 6.3 upbm affinity estimate (log intensity, higher = more binding, comparable within an allelic series) in experiment [2]; 6.42 upbm affinity estimate (log intensity, higher = more binding, comparable within an allelic series) in experiment [3]; 6.41 upbm affinity estimate (log intensity, higher = more binding, comparable within an allelic series) in experiment [4]; 6.52 upbm affinity estimate (log intensity, higher = more binding, comparable within an allelic series) in experiment [5].
For the sequence GCCTGGCC, the binding signal was 6.59 upbm affinity estimate (log intensity, higher = more binding, comparable within an allelic series) in experiment [1]; 6.61 upbm affinity estimate (log intensity, higher = more binding, comparable within an allelic series) in experiment [2]; 6.46 upbm affinity estimate (log intensity, higher = more binding, comparable within an allelic series) in experiment [3]; 6.51 upbm affinity estimate (log intensity, higher = more binding, comparable within an allelic series) in experiment [4]; 6.6 upbm affinity estimate (log intensity, higher = more binding, comparable within an allelic series) in experiment [5].
CCACTGCG: the binding signal in experiment [1] was 6.48 upbm affinity estimate (log intensity, higher = more binding, comparable within an allelic series); in experiment [2], 6.49 upbm affinity estimate (log intensity, higher = more binding, comparable within an allelic series); in experiment [3], 6.5 upbm affinity estimate (log intensity, higher = more binding, comparable within an allelic series); in experiment [4], 6.5 upbm affinity estimate (log intensity, higher = more binding, comparable within an allelic series); in experiment [5], 6.42 upbm affinity estimate (log intensity, higher = more binding, comparable within an allelic series).
Regarding AGCACGCT, the binding signal is 6.37 upbm affinity estimate (log intensity, higher = more binding, comparable within an allelic series) in experiment [1]; 6.39 upbm affinity estimate (log intensity, higher = more binding, comparable within an allelic series) in experiment [2]; 6.5 upbm affinity estimate (log intensity, higher = more binding, comparable within an allelic series) in experiment [3]; 6.4 upbm affinity estimate (log intensity, higher = more binding, comparable within an allelic series) in experiment [4]; 6.46 upbm affinity estimate (log intensity, higher = more binding, comparable within an allelic series) in experiment [5].
On to AGCGTGGC, for which the binding signal in experiment [1] is 6.53 upbm affinity estimate (log intensity, higher = more binding, comparable within an allelic series); in experiment [2] it was 6.42 upbm affinity estimate (log intensity, higher = more binding, comparable within an allelic series); in experiment [3] it was 6.46 upbm affinity estimate (log intensity, higher = more binding, comparable within an allelic series); in experiment [4], 6.48 upbm affinity estimate (log intensity, higher = more binding, comparable within an allelic series); in experiment [5], 6.64 upbm affinity estimate (log intensity, higher = more binding, comparable within an allelic series).
As to TCCTGCCA, the binding signal is 6.57 upbm affinity estimate (log intensity, higher = more binding, comparable within an allelic series) in experiment [1]; 6.47 upbm affinity estimate (log intensity, higher = more binding, comparable within an allelic series) in experiment [2]; 6.52 upbm affinity estimate (log intensity, higher = more binding, comparable within an allelic series) in experiment [3]; 6.56 upbm affinity estimate (log intensity, higher = more binding, comparable within an allelic series) in experiment [4]; 6.6 upbm affinity estimate (log intensity, higher = more binding, comparable within an allelic series) in experiment [5].
For AGGACCCC, the binding signal in experiment [1] is 6.46 upbm affinity estimate (log intensity, higher = more binding, comparable within an allelic series); in experiment [2], 6.46 upbm affinity estimate (log intensity, higher = more binding, comparable within an allelic series); in experiment [3], 6.63 upbm affinity estimate (log intensity, higher = more binding, comparable within an allelic series); in experiment [4], 6.47 upbm affinity estimate (log intensity, higher = more binding, comparable within an allelic series); in experiment [5], 6.62 upbm affinity estimate (log intensity, higher = more binding, comparable within an allelic series).
On to CGCCACGA, for which the binding signal in experiment [1] is 6.55 upbm affinity estimate (log intensity, higher = more binding, comparable within an allelic series); in experiment [2] it was 6.36 upbm affinity estimate (log intensity, higher = more binding, comparable within an allelic series); in experiment [3], 6.47 upbm affinity estimate (log intensity, higher = more binding, comparable within an allelic series); in experiment [4], 6.47 upbm affinity estimate (log intensity, higher = more binding, comparable within an allelic series); in experiment [5], 6.57 upbm affinity estimate (log intensity, higher = more binding, comparable within an allelic series).
Turning to CGGCACGC, the binding signal is 6.6 upbm affinity estimate (log intensity, higher = more binding, comparable within an allelic series) in experiment [1]; 6.41 upbm affinity estimate (log intensity, higher = more binding, comparable within an allelic series) in experiment [2]; 6.57 upbm affinity estimate (log intensity, higher = more binding, comparable within an allelic series) in experiment [3]; 6.5 upbm affinity estimate (log intensity, higher = more binding, comparable within an allelic series) in experiment [4]; 6.53 upbm affinity estimate (log intensity, higher = more binding, comparable within an allelic series) in experiment [5].
Regarding AGTTCAGC, the binding signal in experiment [1] was 6.57 upbm affinity estimate (log intensity, higher = more binding, comparable within an allelic series); in experiment [2] it was 6.45 upbm affinity estimate (log intensity, higher = more binding, comparable within an allelic series); in experiment [3], 6.48 upbm affinity estimate (log intensity, higher = more binding, comparable within an allelic series); in experiment [4], 6.48 upbm affinity estimate (log intensity, higher = more binding, comparable within an allelic series); in experiment [5], 6.59 upbm affinity estimate (log intensity, higher = more binding, comparable within an allelic series).
Consider CTAGGCCC, for which the binding signal in experiment [1] was 6.43 upbm affinity estimate (log intensity, higher = more binding, comparable within an allelic series); in experiment [2] it was 6.46 upbm affinity estimate (log intensity, higher = more binding, comparable within an allelic series); in experiment [3] it was 6.51 upbm affinity estimate (log intensity, higher = more binding, comparable within an allelic series); in experiment [4] it was 6.58 upbm affinity estimate (log intensity, higher = more binding, comparable within an allelic series); in experiment [5] it was 6.46 upbm affinity estimate (log intensity, higher = more binding, comparable within an allelic series).
Consider AGGCAGCG, for which the binding signal was 6.62 upbm affinity estimate (log intensity, higher = more binding, comparable within an allelic series) in experiment [1]; 6.5 upbm affinity estimate (log intensity, higher = more binding, comparable within an allelic series) in experiment [2]; 6.59 upbm affinity estimate (log intensity, higher = more binding, comparable within an allelic series) in experiment [3]; 6.59 upbm affinity estimate (log intensity, higher = more binding, comparable within an allelic series) in experiment [4]; 6.39 upbm affinity estimate (log intensity, higher = more binding, comparable within an allelic series) in experiment [5].
